Bioassay records as filed in PubChem BioAssay.
An excerpt weighted towards active compounds, which were near 2% of everything screened.
ID4 binder: binders of human ID4 protein, primary screen, biochemical, small molecule microarray, single point | AID 624137, 2012 | Flag-ID4 binding, fluorescence F/B | DNA-binding protein inhibitor ID-4 (Homo sapiens), P47928 | calls only | hit rate 1.2% among 31,000; call rule not given here;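 note: a binder raises fluorescence above local background on the spot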
Target sequence (P47928 whole entry, looked up): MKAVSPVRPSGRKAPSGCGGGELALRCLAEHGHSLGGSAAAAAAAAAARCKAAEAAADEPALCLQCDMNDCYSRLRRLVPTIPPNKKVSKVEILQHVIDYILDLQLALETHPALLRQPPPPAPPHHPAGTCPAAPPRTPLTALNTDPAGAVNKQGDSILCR
STK33 kin inh: STK33 kinase inhibitors, primary screen, biochemical, luminescence, ADP-Glo, MBP substrate | Serine/threonine-protein kinase 33 (Homo sapiens), Q9BYT3 | inhibition, % at 12.5 µM | hit rate 0.44% among 27,000 | AID 2322, 2010; in the data active = inhibition above about 20%
p53 PUMA act: mutant p53 pathway re-activators, primary screen, cell-based, SW480, luciferase, single point, HTS; SW480 PUMA-promoter luciferase, p53 mutant reactivation; activation, % at 9.98 µM; hit rate 1.5% among 28,000; AID 624151, 2012; in the data active = activation above about 52%
A number is an active result; – = inactive; · = no result given.

SMILES | ID4 binder | STK33 kin inh | p53 PUMA act
CC(C)(O)/C=C/C(=O)[C@](C)(O)C1[C@H](O)C[C@@]2(C)[C@@H]3CC=C4C(CC(=O)C(=O)C4(C)C)[C@]3(C)C(=O)C[C@@]12C (stereo partly specified) | – | · | –
CN(C(=O)Cc1ccccc1)C(CN1CCCC1)c1ccccc1 (stereo unspecified) | – | · | –
CCCCC/C=C/C/C=C/C/C=C/C/C=C/CCCC(=O)Nc1ccc(O)cc1 | – | · | –
N#C/C(=C\c1ccc(O)cc1)C(=O)O | · | 27.1 | ·
C=C1[C@@H](C)[C@H]2[C@H](Cc3ccccc3)NC(=O)[C@]23[C@H](OC(C)=O)C=C[C@](C)(O)C(=O)[C@@H](C)C/C=C/[C@H]3[C@@H]1O | · | – | –
CCn1cnc2c(Nc3cccc(Cl)c3)nc(N[C@@H]3CCCC[C@@H]3N)nc21 | · | 62 | –
C[C@@H]1O[C@@H](OC2CCC3(C)C4CCC5(C)C(C6=CC(=O)OC6)CCC5(O)C4CC[C@H]3C2)[C@H](O)[C@H](O)[C@H]1O (stereo partly specified) | – | – | ·
Cc1cc(O)cc2oc(=O)c3c(O)cc(O)cc3c12 | – | 74.1 | –
COc1ccc2c(c1)/C(=C/c1cnc[nH]1)C(=O)N2 | – | 79.1 | ·
c1ccc2c(c1)cc1ccc3cccc4ccc2c1c34 | – | – | –
C/C=C\C(=O)O[C@@H]1C[C@H]2O[C@@H]3C=C(C)C(=O)C[C@]3(C)[C@]1(C)[C@]21CO1 | · | – | ·
C/C1=C/C(=O)O[C@@H]2C[C@@H](CC[C@H](C)/C=C\CC1)O[C@@](O)([C@@H]1CSC(=O)N1)C2 | · | – | ·
